Screening data from PubChem.
Only some compounds are listed: those with a hit (about 3.5% of all), similar ones and a draw of the others.
FBW7 activator = human FBW7 E3 ligase activation, primary screen; AID 1259310; normalized activity (activation), % at 26.1 µM; actives 0.13% (n = 650,000); AlphaScreen FBW7–phospho-cyclin E peptide binding, activator screen; in the data active means normalized activity above about 1.9%;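 further: purified mutant Fbw7 with reduced substrate affinity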
MITF primary = blocks human microphthalmia-associated transcription factor | O75030 | actives 0.91% (n = 650,000) | AlphaScreen MITF homodimerization, bead proximity signal | inhibition, % at 2.6 µM; in the data active means inhibition above about 50%;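 further: 0% = vehicle wells with protein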
GPR151 activ = activates the human receptor GPR151; PathHunter beta-arrestin GPR151 cells, luminescence; activation, % at 11.2 µM; actives 1% (n = 650,000); in the data active means activation above about 4.9%;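 further: 0% = median of compound wells and 100% = cells with positive control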
Target sequence (Q8TDV0 whole entry, looked up): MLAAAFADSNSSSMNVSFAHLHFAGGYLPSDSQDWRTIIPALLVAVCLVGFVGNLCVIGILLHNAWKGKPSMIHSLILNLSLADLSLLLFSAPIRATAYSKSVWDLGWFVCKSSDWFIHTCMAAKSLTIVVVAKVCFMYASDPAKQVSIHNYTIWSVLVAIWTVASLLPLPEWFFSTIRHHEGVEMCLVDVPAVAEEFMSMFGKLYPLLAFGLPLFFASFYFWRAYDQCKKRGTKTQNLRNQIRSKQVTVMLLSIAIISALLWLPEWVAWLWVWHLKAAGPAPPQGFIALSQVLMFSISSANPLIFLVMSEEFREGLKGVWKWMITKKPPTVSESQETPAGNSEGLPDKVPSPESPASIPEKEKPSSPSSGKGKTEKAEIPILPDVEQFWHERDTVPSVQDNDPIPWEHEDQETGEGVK
TEAD-YAP block = TEAD-YAP interaction inhibition. inhibition, % at 9.12 µM. actives 1.4% (n = 640,000). AID 1259422. HEK-TIYL cells, TEAD-Gal4/YAP UAS-luciferase luminescence; in the data active means inhibition above about 32%;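 further: 0% = median of test compound wells and 100% = reference inhibitor wells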
* hit, by the source's call.

SMILES	FBW7 activator	MITF primary	GPR151 activ	TEAD-YAP block
Cc1ccc2c3c(ccc2n1)NC1=C(C(=O)CCC1)C3c1ccccc1C (stereo not given)	0	4	1	2
C=CCOc1ccc(/C(O)=C2/C(=O)C(=O)N(Cc3cccnc3)C2c2ccc(OC)cc2)c(C)c1 (stereo not given)	0	17	1	5
Cc1ccc(C(=O)NCc2ccc3c(c2)OCO3)cc1S(=O)(=O)N1CCCCCC1	0	-6	1	3
O=[N+]([O-])c1c(N2CCCC2)cc(Cl)c2nonc12	0	-2	-2	33*
Cc1cc(C)nc(SCC(=O)Nc2ccnc3ccccc23)n1	0	14	1	41*
CCOC(=O)C1=CN(Cc2ccc(F)cc2)C=C(C(=O)OCC)C1c1ccc(SC)cc1	1.9*	-8	-1	-7
O=C(c1ccc2c(=O)n(-c3ccccc3)c(=S)[nH]c2c1)N1CCCCC1	0	9	0	43*
NC1=NC(=O)/C(=C/c2cc(O)ccc2Cl)S1	1	2	-2	39*
O=C(CCSc1ccc(Cl)cc1)Nc1nc(-c2ccccn2)cs1	0	1	4	34*
C=CCn1c(SCc2c(C)noc2C)nc2scc(C3CC3)c2c1=O	0	-1	1	50*
CCCCOc1ccccc1/C=C1/SC(N2CCOCC2)=NC1=O	0	-4	-1	41*
c1cc(-n2cnc3c(NCCN4CCOCC4)nc(NCCN4CCOCC4)nc32)cs1	0	4	1	16
COc1ccccc1-c1cc(C(=O)N2C(C)CCCC2C)no1 (stereo not given)	0	-3	1	-16
CC1=C(C#N)C(c2ccccc2Cl)C2=C(CC(c3ccccc3)CC2=O)N1 (stereo not given)	0	1	-1	33*
COCCCNCCOCCOc1ccc(Cl)cc1C(C)(C)C	0	5	-1	-1
COc1ccc(N=Cc2c(Nc3ccc(OC)cc3)nc3ccc(C)cn3c2=O)cc1	0	-15	-1	4
CS(=O)(=O)c1ccc(-c2ccc3c(c2)CC(CNC(=O)/C=C/c2cccnc2)O3)cc1 (stereo not given)	0	-1	1	39*
COc1cc(OC)cc(C(=O)Nn2c(-c3ccc(C(C)(C)C)cc3)nc3ccccc3c2=O)c1	0	-5	-1	38*
O=[N+]([O-])c1cc2c(c(CN(Cc3ccco3)S(=O)(=O)c3ccccc3F)c1)OCOC2	0	-1	1	47*
Cc1ccc(C)c(OCCCN2CCOCC2)c1	0	10	1	2
CCOC(=O)C1=C(CN2CCCc3ccccc32)NC(=O)NC1c1ccccc1 (stereo not given)	0	-1	-2	17
O=C(c1cccc(F)c1)N1CCN(Cc2cccc(Br)c2)CC1	0	50	0	11
O=C(NCC1Cc2c(F)ccc(-c3ccc(C(=O)C4CC4)cc3)c2O1)c1cnsn1 (stereo not given)	0	-10	-1	56*
c1ccc(Nc2nc3nonc3nc2N2CCCCCC2)cc1	0	-8	2	37*
COc1ccc(OC)c(-n2c(C)cc(/C=C3/C(=N)N4OC(C)=CC4=NC3=O)c2C)c1	0	13	0	48*
SMILES	FBW7 activator	MITF primary	GPR151 activ	TEAD-YAP block
Cc1ccc(-c2cc3ncc(C#N)c(-c4cccc(C)c4)n3n2)cc1	0	21	-2	-1
CCOC(=O)c1ccc(N2NC(=O)/C(=C/c3ccc(C)o3)C2=O)cc1	0	5	1	7
Cc1ccc(-c2nn(CC(=O)Nc3ccccc3C)c(=O)c3ccccc23)cc1	0	0	1	4
CCOc1ccc(C(=O)N(Cc2nc(-c3ccc(OC)cc3)no2)C(C)C)cc1OCC	0	3	-1	-3
Cc1ccc(-n2c(SCC(=O)Nc3nccs3)nnc2-c2ccccn2)c(C)c1	0	4	2	17
Cc1ccc(C(=O)Nc2cc3ccccc3oc2=O)cc1	0	8	-2	86*
O=C(CSc1nc2ccccc2[nH]1)Nc1cc(Cl)ccc1O	0	-8	0	33*
CCCCNC(=O)c1ccc2c(c1)NC(=O)C(CSCc1ccc(F)cc1Cl)N2 (stereo not given)	0	-9	0	-2
Cc1ccccc1CN1CCN(C(=O)c2ccccc2)CC1	0	37	-1	2
N#CC1=C(N)Oc2ccc3ccccc3c2C1c1cccnc1 (stereo not given)	0	-3	1	57*
CCN(c1cccc(C)c1)S(=O)(=O)c1ccc2c(c1)oc(=O)n2C	0	4	0	44*
CCc1ccccc1NC(=O)Cn1c(=O)n(CC2CCCO2)c(=O)c2ccccc21 (stereo not given)	1	9	-1	8
COc1ccccc1/C=C1\C(=O)ON=C1c1ccccc1	0	70*	1	-73
CCOc1ccccc1-c1cc(C(=O)N/N=C(/C)c2cccc(O)c2)[nH]n1	1	9	0	52*
Cc1cncc2cccc(NC3CCN(C(=O)[C@H](C)O)CC3)c12	-1	11	0	5
CC1CCc2c(sc(NC(=O)c3cc4nc(-c5ccccc5)cc(C(F)(F)F)n4n3)c2C(N)=O)C1 (stereo not given)	0	-15	0	2
O=c1c(-c2nncn2-c2ccccc2)coc2c(O)c(O)ccc12	0	53*	-2	-2
COc1ccc(C(C)=O)cc1CSc1nc(NCCc2ccccc2)c2ccccc2n1	0	3	0	-2
CC[C@]1(O)C[C@H]2CN(CCc3c([nH]c4ccccc34)[C@H](C)[C@H]2c2cc3c(cc2OC)N(C)[C@H]2[C@@](O)(C(=O)OC)[C@H](C)[C@]4(CC)C=CCN5CC[C@]32[C@@H]54)C1	0	25	1	65*
COc1ccc(-c2cc(-c3ccccc3)c(C#N)c(S(=O)Cc3ccccc3)n2)cc1 (stereo not given)	0	5	-1	3
O=C(N/N=C/c1sc2ccccc2c1O)c1ccc(O)cc1O	-1	37	3	47*
c1ccc2ncc(-c3ccc4c(c3)COC3(CCNCC3)O4)cc2c1	0	17	-1	64*
Cc1cncc2cccc(S(=O)(=O)N3CCCN(C(=O)CN)C[C@@H]3C)c12	0	16	1	36*
O=C(CCCCCN1C(=O)c2cccc([N+](=O)[O-])c2C1=O)Nc1ccc(Cl)cc1	0	7	-1	2
CCCN(CCC)c1ncnc(N)c1[N+](=O)[O-]	0	-11	-2	61*
SMILES	FBW7 activator	MITF primary	GPR151 activ	TEAD-YAP block
COC(=O)Nc1nc2ccc(C(=O)c3ccccc3)cc2[nH]1	1	-5	3	33*
CS(=O)(=O)Nc1ccc(-c2nnc(SCC(=O)Nc3ccccc3Cl)o2)cc1	0	-5	1	-27
Cc1cnc(Nc2ccncc2)cc1Nc1ccccc1C(N)=O	0	1	0	-1
CCOC(=O)c1c(NC(=S)NC(=O)c2cccs2)sc(C)c1C	0	4	2	2
c1ccc(-c2cnn3c(NCCc4ccccn4)ccnc23)cc1	0	-22	1	57*
CC(C)CS(=O)(=O)Nc1ccc2c(c1)N(C(=O)c1cccs1)CC2	0	6	0	-2
CCCOC(=O)CSC1=C(C#N)C(c2ccc(O)cc2)CC(=O)N1 (stereo not given)	0	5	0	-1
O=C1CCCN1CCCNc1nc(Nc2ccncc2)nc2c1ncn2-c1ccccc1	0	-9	0	55*
